Data from PubChem BioAssay (Tox21).
Several values for one entry are separate records, joined by “and”; a condition that tells them apart may be missing. Equal values may be shown once. More than one record can exist for a structure, and the calls need not agree. Activity calls are given as the source filed them. Entries that show only a call come without a potency. Unless noted, the call rests on the fitted dose curve; in most records, active means well fitted curve in the direction sought with a large enough effect in the repeat runs; inconclusive means weak or mixed curves; inactive means no such curve, though single readings can be large; an effect the other way counts as inactive or inconclusive.

Key:
[1] = qHTS assay to identify small molecule antagonists of the thyroid receptor (TR) signaling pathway (AID 743065); further: nearly all actives have a fitted effect of over 55% in size
Summary of the method: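 Antagonism measured as loss of luciferase signal in GH3 cells stably carrying a TRE-luciferase reporter, co-treated with compound and T3 (1 nM final) for 23.5 h at 37 C. Viability was read in the same well by CellTiter-Fluor.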

[2] = system: thyroid hormone receptor (rat, GH3 cells); experiment: qHTS assay to identify small molecule agonists of the thyroid receptor (TR) signaling pathway (AID 743066; calls by dose curve)
[3] = qHTS assay to identify small molecule antagonists of the estrogen receptor alpha (ER-alpha) signaling pathway - cell viability counter screen (AID 743074; calls by dose curve;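 further: HEK293 cells carrying ER-alpha-UAS-bla reporter stimulated with 17beta-estradiol; nearly all actives have a fitted effect of over 45% in size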)
[4] = qHTS assay to identify small molecule antagonists of the estrogen receptor alpha (ER-alpha) signaling pathway using the BG1 cell line - cell viability counter screen (AID 743081);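 further: compound given together with 17beta-estradiol as the ER stimulus; nearly all actives have a fitted effect of over 45% in size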
Aromatase (Homo sapiens) = Aromatase (Homo sapiens) (UniProt P11511); experiment: qHTS assay to identify aromatase inhibitors (AID 743083); further: nearly all actives have a fitted effect of over 55% in size
Chain of Aromatase (Homo sapiens) (P11511 whole entry, looked up): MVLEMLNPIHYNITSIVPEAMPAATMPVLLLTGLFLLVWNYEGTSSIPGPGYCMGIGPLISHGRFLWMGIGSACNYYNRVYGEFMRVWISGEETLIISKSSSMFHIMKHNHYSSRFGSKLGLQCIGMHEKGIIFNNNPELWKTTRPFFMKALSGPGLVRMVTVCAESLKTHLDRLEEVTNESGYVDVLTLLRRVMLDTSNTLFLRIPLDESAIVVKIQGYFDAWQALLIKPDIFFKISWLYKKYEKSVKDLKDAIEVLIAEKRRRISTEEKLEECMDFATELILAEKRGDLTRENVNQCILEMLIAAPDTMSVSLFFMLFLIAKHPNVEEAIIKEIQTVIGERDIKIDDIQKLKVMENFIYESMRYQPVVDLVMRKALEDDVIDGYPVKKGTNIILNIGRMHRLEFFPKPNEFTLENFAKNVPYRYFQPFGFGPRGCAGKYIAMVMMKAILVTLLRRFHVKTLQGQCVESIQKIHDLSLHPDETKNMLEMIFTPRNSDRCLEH

[5] = molecular target: Estrogen receptor (Homo sapiens) (UniProt P03372); experiment: qHTS assay to identify small molecule antagonists of the estrogen receptor alpha (ER-alpha) signaling pathway (AID 743069; active means well fitted curve in the direction sought with a large enough effect in the signal ratio in the repeat runs, not every such curve was filed as active; inconclusive means weak or mixed curves, or effect the other way; inactive means no such curve, though single readings can be large or run the other way; the % refers to the signal ratio)
Chain of Estrogen receptor (Homo sapiens) (P03372 whole entry, looked up): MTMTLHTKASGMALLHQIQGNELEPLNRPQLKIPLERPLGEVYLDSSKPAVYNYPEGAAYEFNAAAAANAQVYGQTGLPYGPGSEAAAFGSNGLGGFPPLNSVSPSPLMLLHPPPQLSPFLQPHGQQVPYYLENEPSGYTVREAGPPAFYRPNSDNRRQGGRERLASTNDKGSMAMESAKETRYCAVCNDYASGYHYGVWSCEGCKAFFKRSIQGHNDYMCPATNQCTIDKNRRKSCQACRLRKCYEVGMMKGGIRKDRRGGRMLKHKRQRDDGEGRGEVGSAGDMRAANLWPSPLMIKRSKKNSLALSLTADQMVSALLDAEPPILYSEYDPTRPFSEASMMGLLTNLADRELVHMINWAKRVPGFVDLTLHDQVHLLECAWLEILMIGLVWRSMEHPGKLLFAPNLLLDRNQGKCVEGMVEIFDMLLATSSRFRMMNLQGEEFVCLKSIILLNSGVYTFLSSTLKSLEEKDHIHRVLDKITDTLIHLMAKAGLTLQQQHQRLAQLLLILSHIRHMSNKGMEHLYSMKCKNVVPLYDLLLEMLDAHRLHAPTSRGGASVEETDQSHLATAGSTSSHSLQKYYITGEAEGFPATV
Summary of the method: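 Compound effects are measured against 17beta-estradiol stimulation in HEK293 cells with a UAS-controlled beta-lactamase reporter for ER-alpha. Exposure lasts 18 hr at 37C; LiveBLAzer B/G FRET substrate follows for 2 hr at room temperature.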

[6] = molecular target: Estrogen receptor (Homo sapiens) (UniProt P03372); experiment: qHTS assay to identify small molecule agonists of the estrogen receptor alpha (ER-alpha) signaling pathway (AID 743075; calls by dose curve)
[7] = qHTS assay to identify small molecule antagonists of the estrogen receptor alpha (ER-alpha) signaling pathway using the BG1 cell line (AID 743080; calls by dose curve;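 further: BG1 cells stimulated with 17beta-estradiol alongside compound; nearly all actives have a fitted effect of over 25% in size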); settings: BG1Luc4E2 ERE-luciferase antagonist mode, luminescence; activity change, negative = inhibition: at 70.3 µM (top of the series)
Summary of the method: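 Seeding, 24 h rest, compound transfer from DMSO, 17beta-estradiol addition, 21.5 h incubation, CellTiter-Fluor (30 min, 37 C), then ONE-Glo (30 min, room temperature): this sequence was run on BG1-Luc-4E2 reporter cells.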

[8] = molecular target: Estrogen receptor (Homo sapiens) (UniProt P03372); experiment: qHTS assay to identify small molecule agonists of the estrogen receptor alpha (ER-alpha) signaling pathway using the BG1 cell line (AID 743079); further: nearly all actives have a fitted effect of over 20% in size
Potency means the concentration at half of the fitted maximal effect.

Row | SMILES | Potency [1] | Potency [2] | Potency [3] | Potency [4] | Potency (Aromatase (Homo sapiens)) | Potency [5] | Potency [6] | Potency [7] | Potency [8]
1 | CCCCOC(=O)c1ccc(O)cc1 | inactive | inactive | inactive | inactive | inactive | – | – | – | –
2 | CN(C)CCOC(C)(c1ccccc1)c1ccccn1 (centres undefined) | – | – | inactive | inactive | inactive | – | – | – | –
3 | COc1ccc2cc(S(=O)(=O)N[C@H](CC(=O)N[C@H](Cc3ccc(CN4[C@H](C)CCC[C@@H]4C)cc3)C(=O)N(C)C(C)C)c3ccc4c(c3)OCO4)ccc2c1 | 3.65 µM (active) | – | 52 µM (active) | 9.17 µM (active) | 46 µM (active) | inactive | – | – | –
4 | NC(=O)n1c(O)c(C(=O)c2cccs2)c2cc(Cl)ccc21 | 29.8 µM (active) | – | inactive | – | – | 21.3 µM [inconclusive] (active) | inactive | 29.8 µM (active) | –
5 | CC(O)(P(=O)(O)O)P(=O)(O)O | – | inactive | inactive | inactive | inactive | – | – | – | –
6 | Nc1ccc(S(N)(=O)=O)cc1 | inactive | inactive and 9.74 µM (active) | inactive | inactive | inactive | – | – | – | –
7 | Cc1cc(=O)oc2cc(O)ccc12 | – | inactive | inactive | inactive | inactive | inactive | inactive | inactive | inactive
8 | CN(C)C(=S)SC(=S)N(C)C | 1.68 µM (active) and 1.57 µM (active) and 306 nM (active) | inactive | inactive and 49 µM (active) | inactive | 2.98 µM (active) and 994 nM (active) and 243 nM (active) | – | – | – | –
9 | C1CCC(C(CC2CCCCN2)C2CCCCC2)CC1 (centres undefined) | 5.96 µM (active) | – | 21.3 µM (active) | – | – | – | – | – | –
10 | COc1cccc(O)c1O | – | inactive | inactive | – | 35.7 µM (active) | – | 50.7 µM [activator] (active) | inactive | inactive
11 | O=C(O)c1ccccc1 | – | – | inactive | inactive | inactive | inactive | inactive | inactive | 5.1 µM (active) and inactive
12 | C[C@](N)(Cc1ccc(O)c(O)c1)C(=O)O | – | inactive | inactive | inactive | inactive | – | – | – | –
13 | CC1(C)S[C@@H]2[C@H](NC(=O)[C@H](N)c3ccccc3)C(=O)N2[C@H]1C(=O)O | – | – | inactive | inactive | inactive | – | – | – | –
14 | O=C1NC(=O)C(c2ccccc2)(c2ccccc2)N1 | inactive | inactive | inactive | inactive | inactive | – | – | – | –
15 | CNNCc1ccc(C(=O)NC(C)C)cc1 | inactive | inactive | inactive | inactive | inactive | – | – | – | –
16 | C=CCc1ccc(O)c(OC)c1 | – | – | inactive | inactive | inactive | inactive | inactive | inactive | inactive
17 | CC(C)c1c(C(=O)Nc2ccccc2)c(-c2ccccc2)c(-c2ccc(F)cc2)n1CC[C@@H](O)C[C@@H](O)CC(=O)O | – | inactive | inactive | inactive | – | – | – | – | –
18 | NC(=O)c1cccnc1 | – | – | inactive | inactive | inactive | inactive | inactive | inactive | inactive
19 | CCCCC(CC)C(=O)O (centres undefined) | inactive | inactive | inactive | inactive | inactive | – | – | – | –
20 | OC[C@H]1O[C@H](O[C@]2(CCl)O[C@H](CCl)[C@@H](O)[C@@H]2O)[C@H](O)[C@@H](O)[C@H]1Cl | inactive | inactive | inactive | inactive | inactive | – | – | – | –
21 | O=c1[nH]cc(F)c(=O)[nH]1 | – | – | inactive | inactive | inactive | inactive | inactive | inactive | inactive
22 | C1=CC2C3C=CC(C3)C2C1 (centres undefined) | inactive | inactive | – | inactive | – | – | – | – | –
23 | COc1ccc(CN(CCN(C)C)c2ccccn2)cc1 | – | inactive | inactive | inactive | – | – | – | – | –
24 | CN1CCc2cccc3c2[C@H]1Cc1ccc(O)c(O)c1-3 | – | – | inactive | 69.3 µM (active) | 21.9 µM (active) and 11.4 µM (active) | inactive | inactive | – | –
25 | O=C(O)CC(O)C(=O)O (centres undefined) | – | – | inactive | inactive | inactive | – | – | – | –
26 | CC1(C)O[C@@H]2C[C@H]3[C@@H]4CCC5=CC(=O)C=C[C@]5(C)[C@@]4(F)[C@@H](O)C[C@]3(C)[C@]2(C(=O)CO)O1 | inactive | inactive | inactive | inactive | inactive | – | – | – | –
27 | COc1ccc(OC(F)(F)F)cc1CN[C@H]1CCCN[C@H]1c1ccccc1 | 24.3 µM (active) | – | – | inactive | – | inactive | inactive | – | –
28 | Oc1ccccc1 | – | – | inactive | inactive | inactive | – | – | – | –
29 | CCN(Cc1c(F)cccc1Cl)c1c([N+](=O)[O-])cc(C(F)(F)F)cc1[N+](=O)[O-] | – | inactive | inactive | inactive | 27.3 µM (active) | – | inactive | inactive | 21.7 µM (active)
